This is a sample that favours compounds with a hit; in the whole collection about 4.4% have one here.
USP1 inh: USP1/UAF1 (human) deubiquitinase inhibition; O94782; recombinant USP1/UAF1, Ub-Rhodamine cleavage fluorescence; Potency, µM (titrated, usually from 57.1 µM), usual class: inhibitors; 390,000 tested, 0.23% active; active = well fitted inhibition curve with a large enough effect; inconclusive = small, poorly fitted or top-dose-only effect; inactive = no such curve, though single readings can be large or run the other way; also: nearly all actives have a fitted effect of over 60% in size
Target sequence (O94782 whole entry, looked up): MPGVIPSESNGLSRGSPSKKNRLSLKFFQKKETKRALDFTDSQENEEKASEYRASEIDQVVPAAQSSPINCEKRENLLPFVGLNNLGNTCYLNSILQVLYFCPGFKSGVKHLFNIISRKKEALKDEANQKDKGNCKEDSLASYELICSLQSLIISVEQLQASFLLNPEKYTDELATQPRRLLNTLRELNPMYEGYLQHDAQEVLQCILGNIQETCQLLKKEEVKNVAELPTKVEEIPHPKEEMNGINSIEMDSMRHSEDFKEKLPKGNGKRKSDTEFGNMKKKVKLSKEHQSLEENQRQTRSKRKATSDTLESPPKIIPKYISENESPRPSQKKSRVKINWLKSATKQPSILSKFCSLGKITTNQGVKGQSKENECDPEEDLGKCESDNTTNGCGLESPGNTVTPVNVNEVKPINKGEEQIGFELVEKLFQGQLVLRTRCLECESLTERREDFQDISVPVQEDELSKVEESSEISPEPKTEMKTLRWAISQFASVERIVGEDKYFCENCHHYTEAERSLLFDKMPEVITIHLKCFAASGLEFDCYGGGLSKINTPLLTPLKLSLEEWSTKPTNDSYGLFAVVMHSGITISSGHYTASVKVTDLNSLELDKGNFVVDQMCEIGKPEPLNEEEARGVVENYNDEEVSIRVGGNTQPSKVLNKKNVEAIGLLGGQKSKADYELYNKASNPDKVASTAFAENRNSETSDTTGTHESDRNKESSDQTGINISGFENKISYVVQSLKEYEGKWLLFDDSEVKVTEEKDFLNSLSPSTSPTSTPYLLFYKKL
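Step one: compound is pinned into 1nM USP1/UAF1 in HEPES pH 7.8 buffer with TCEP. Step two: 15 min room-temperature incubation. Step three: Ub-Rho (150nM final) starts cleavage, tracked by fluorescence over six one-minute reads.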
D1 PAM: enhances dopamine response at the human D1 receptor. HEK293 TREx D1 cells, calcium flux, dopamine EC20 potentiation. 360,000 tested, 0.036% active. P21728. potentiation, % at 10 µM; in the data active = potentiation above about 30%
D1 ag: human D1 receptor agonism; P21728; HEK293 T-REx D1 cells, calcium flux, agonist mode; activation, % at 2 µM; 360,000 tested, 1% active; AID 504660
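Tetracycline-induced HEK293 TREx D1 cells, force-coupled to calcium signalling, were dye-loaded with a no-wash calcium kit. Compound was pin-added after a 10 s baseline. Fluorescence was read kinetically at 1 cycle/s for 180 s, with calcium rises flagged as agonism.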
TRHR agonist: agonists of human TRH receptor. TRHR cells, calcium flux fluo-8, FDSS agonist mode. activation, % at 2 µM. 360,000 tested, 0.18% active
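Read-out: compound-evoked intracellular calcium rise in TRHR cells, fluo-8 dye, kinetic FDSS fluorescence at 1 s/cycle following a 10-cycle baseline. Cells cultured overnight before dye loading (30 min–1.5 h, RT).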
D1 antagonist: human D1 dopamine receptor antagonism; P21728; HEK293 TREx D1 cells, calcium flux, dopamine EC80; stronger effect = lower value; 360,000 tested, 3.2% active; activity change, negative = inhibition, % at 10 µM; in the data active = activity change below about -30%
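Using tetracycline-induced force-coupled D1 Hek293 cells and a calcium dye, signals were followed for 180 s after compound, then for 180 s after EC80 dopamine, to detect inhibitors.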
TRHR enhancer: TRH receptor (human) allosteric enhancement. 360,000 tested, 0.66% active. TRHR cells, fluo-8 calcium fluorescence, EC20 TRH enhancement. AID 493056. P34981. enhancement, % at 2 µM; in the data active = enhancement above about 30%
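Enhancer read-out: after compound pinning and an initial kinetic agonist-mode read, an EC20 of TRH (10 nM final) was injected and fluo-8 calcium signal (Ex 480/Em 530) followed at 1 s/cycle for 100 cycles in TRHR-expressing cells.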
Of the large screens only hits and unclear results are named; the others gave an inactive call. Rule as the data show it, unless noted: active = activation above about 30%; inactive = the rest.

Cc1cc(C)cc(NC(=O)C(=O)NCC(c2cccnc2)N2CCOCC2)c1 (configuration not stated)	none
COc1ccc(C(=O)Nc2cccc(OCc3cc(=O)n4c5c(sc4n3)CCCC5)c2)cc1	D1 antagonist -30
Cc1ccc(/C=N/NC(=O)Cc2ccc(O)cc2)s1	D1 antagonist -32.7
COc1ccc(/C=N\NC(=O)c2ccc(-c3ccccc3)cc2)c(OC)c1OC	TRHR enhancer 30
COc1ccc(CC(=O)OCC(=O)NC(=O)NC2CCCCC2)cc1	TRHR enhancer 39.1
C[C@@H](C(=O)Nc1nc2ccc(F)cc2s1)N1C(=O)C2CC=CCC2C1=O (some centres not stated)	D1 antagonist -45.0
CCCn1ccc2c(OCC(=O)Nc3ccc(C(F)(F)F)cc3)cccc2c1=O	none (no result: D1 antagonist)
Cc1cc(=O)n(CC(=O)N2CCN(c3ccccc3F)CC2)c2c1c(C)nn2C	USP1 inh inconclusive, D1 antagonist -30
Cc1ccc(CN(Cc2ccco2)C(=O)c2oc3c(C)c(C)ccc3c2C)cc1	none
Cc1nc(-c2ccc(S(=O)(=O)N3CCN(c4cccc(C(F)(F)F)c4)CC3)cc2)co1	none
CCc1ccccc1NC(=O)Cn1nc(C(F)(F)F)c2c1CCCC2	none
Cc1cccc(C)c1NC(=O)NCCCN1CCN(c2ccccc2)CC1	D1 antagonist -36.4
CN(C)CCCN(C(=O)c1ccc(S(=O)(=O)N2CCCCC2)cc1)c1nc2cc3c(cc2s1)OCO3	D1 ag 33
Cn1nnnc1Sc1ncnc2scc(-c3ccccc3F)c12	none (no result: USP1 inh)
COc1ccc(C2=C(Nc3ccc(Br)c(C)c3)c3ccccc3C2=O)cc1	USP1 inh inconclusive
CCn1cc(/C=C(\NC(=O)c2ccccc2Cl)C(=O)NCCCn2ccnc2)c2ccccc21	USP1 inh inconclusive
CCOC(=O)CN(Cc1ccccc1)C(C(=O)NC1CCCCC1)c1ccccc1 (configuration not stated)	none
CCc1ccc(NC(=O)C2CCCN(S(=O)(=O)c3ccc4c(c3)CC(C)N4C(C)=O)C2)cc1 (configuration not stated)	none
COc1cc(CNCCCN2CCOCC2)cc(Br)c1OCc1ccc(Cl)cc1	D1 ag 71.7 (no result: D1 antagonist)
CCC1CCCCN1CCCNC(=O)CCC(=O)N1CCOc2ccccc21 (configuration not stated)	D1 antagonist -30
O=C(Nc1cccc2ncccc12)c1ccc([N+](=O)[O-])o1	D1 antagonist -39
CCC1CCCCN1C(=O)Cn1c(=O)n(-c2ccccc2C(F)(F)F)c(=O)c2c(C)c(C(=O)N(C)C)sc21 (configuration not stated)	none
COc1ccccc1NC(=O)C1=C(C)Nc2nc(SCc3ccccc3)nn2C1c1ccccn1 (configuration not stated)	none
CC(=O)Nc1ccc(NC(=O)CSc2ccc(-c3sc(C)nc3C)nn2)cc1	none
COc1ccc(OC)c(NS(=O)(=O)c2ccc(Br)s2)c1	none
COC(=O)C1=C(C)N(Cc2ccccc2)C(=NCC2CC2)N[C@H]1c1ccccc1	none
O=C(/C=C/c1ccccc1)NC(NC(=S)Nc1cc(Cl)ccc1Cl)C(Cl)(Cl)Cl (configuration not stated)	D1 antagonist -37
Cn1c2cc(Br)sc2c2cnn(Cc3ccccc3F)c(=O)c21	none (no result: USP1 inh)
CC(=O)N(C1CC(C)C(C#N)(C#N)C1(C#N)C#N)N(C)C (configuration not stated)	none
Cc1ccc(C2(C)NC(=O)N(CC(=O)Nc3ccccc3N3CCCC3)C2=O)cc1 (configuration not stated)	D1 ag 46.7

Bioassay records: PubChem BioAssay, National Center for Advancing Translational Sciences (NCATS)
